The target of this assay is Chromo domain-containing protein 1 (Saccharomyces cerevisiae (strain ATCC 204508 / S288c) (Baker's yeast)) (UniProt P32657). As to the kind of experiment: ScCHD-1 Enzyme Inhibition Assay. It is filed as functional. Set-up: scale not given: in the data most compounds retested in dose-response had high values. The following applies: 30 µM.
Chain of Chromo domain-containing protein 1 (Saccharomyces cerevisiae (strain ATCC 204508 / S288c) (Baker's yeast)) (P32657 whole entry, the tested form may be a part): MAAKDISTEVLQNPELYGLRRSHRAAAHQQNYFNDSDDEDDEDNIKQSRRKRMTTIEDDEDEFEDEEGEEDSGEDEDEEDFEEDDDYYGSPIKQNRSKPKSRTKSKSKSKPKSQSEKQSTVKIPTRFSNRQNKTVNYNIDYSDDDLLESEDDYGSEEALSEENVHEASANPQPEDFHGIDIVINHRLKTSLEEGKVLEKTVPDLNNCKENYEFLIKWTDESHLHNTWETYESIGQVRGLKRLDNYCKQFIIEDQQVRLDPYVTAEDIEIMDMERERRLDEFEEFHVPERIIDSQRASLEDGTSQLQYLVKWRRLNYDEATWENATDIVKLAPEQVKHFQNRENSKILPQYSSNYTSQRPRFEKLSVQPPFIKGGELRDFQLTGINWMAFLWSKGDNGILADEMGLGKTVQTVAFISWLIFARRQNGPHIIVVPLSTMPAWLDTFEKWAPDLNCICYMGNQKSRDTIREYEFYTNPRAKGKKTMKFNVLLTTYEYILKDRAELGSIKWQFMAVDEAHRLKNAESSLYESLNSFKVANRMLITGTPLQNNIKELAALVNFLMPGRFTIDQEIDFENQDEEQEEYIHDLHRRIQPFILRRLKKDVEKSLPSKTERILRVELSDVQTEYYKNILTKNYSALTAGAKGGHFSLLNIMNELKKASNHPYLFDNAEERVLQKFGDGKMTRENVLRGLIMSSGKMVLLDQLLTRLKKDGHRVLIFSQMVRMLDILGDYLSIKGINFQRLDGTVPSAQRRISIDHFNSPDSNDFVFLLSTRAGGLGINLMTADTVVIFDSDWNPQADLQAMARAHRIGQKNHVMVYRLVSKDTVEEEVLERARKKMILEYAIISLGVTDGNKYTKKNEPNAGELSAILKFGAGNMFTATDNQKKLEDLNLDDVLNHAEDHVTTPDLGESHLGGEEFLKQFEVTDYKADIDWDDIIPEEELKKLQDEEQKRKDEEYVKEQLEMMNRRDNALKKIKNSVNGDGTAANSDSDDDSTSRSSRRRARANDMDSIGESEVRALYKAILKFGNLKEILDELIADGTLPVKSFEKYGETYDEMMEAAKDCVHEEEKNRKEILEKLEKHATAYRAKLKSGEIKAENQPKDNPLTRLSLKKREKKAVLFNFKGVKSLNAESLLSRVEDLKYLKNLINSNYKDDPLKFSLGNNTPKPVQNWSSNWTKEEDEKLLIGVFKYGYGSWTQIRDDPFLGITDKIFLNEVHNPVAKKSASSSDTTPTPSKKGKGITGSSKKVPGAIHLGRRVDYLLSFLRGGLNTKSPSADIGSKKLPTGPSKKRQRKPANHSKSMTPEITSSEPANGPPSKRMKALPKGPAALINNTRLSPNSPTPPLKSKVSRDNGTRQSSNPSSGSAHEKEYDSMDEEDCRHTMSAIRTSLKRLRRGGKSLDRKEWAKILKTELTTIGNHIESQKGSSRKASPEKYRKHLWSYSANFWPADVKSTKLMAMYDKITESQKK
On to `CC(C)NC(=O)[C@@H](NC(=O)N1CCN(c2ccc(Cl)cc2)CC1)C(C)C`, for which the Percent Effect is -2.5%. The result for `CC(C)NC(=O)N1CCC2(C1)CN(c1ccsc1)C(=O)CN2C` (stereo not given) reads 10.4%; that for `Cc1csc(Nc2nccnc2C2CCCN2C(=O)C(C)C)n1` (stereo not given), -21.8%.

In the case of `CS(=O)(=O)NCc1ncn2c1CN(C(=O)CC1CCCC1)CCC2`, the Percent Effect is -0.829%. Then `c1ccc(CCNC2CCc3ncnn3C2)nc1` (stereo not given), with -9.93%; and `CS(=O)(=O)N1Cc2ccccc2C2(CCN(C(=O)c3ccno3)CC2)C1`, with -10.6%. In the case of `c1ccc(-n2ncc(CNC3CCc4ncnn4C3)n2)cc1` (stereo not given), the Percent Effect is 1.52%.

On to `O=C(NCCn1ccnc1)N1CCN(c2nccs2)CC1`, for which the Percent Effect is -11.9%. On to `CCN1CCO[C@]2(CCC[C@H]2COCc2csc(C)n2)C1`, for which the Percent Effect is -0.161%. For `O=C(NCCCn1ccnc1)N1CCN(c2cccs2)CC1`, the Percent Effect amounted to 0.725%. `CC1CN(CC2CCCCC2)CCN1c1ccc2nncn2n1` (stereo not given): the Percent Effect was 95.7%.

On to `CC(Cn1cccn1)NC(=O)NCc1cccs1` (stereo not given), for which the Percent Effect is -11.3%. Turning to `CCn1nc(C)c(CCNC(=O)C2CCCN(CC(N)=O)C2)c1C` (stereo not given), the Percent Effect is -5.53%. In the case of `CCn1ccnc1CNCC1CCCN1c1cccnn1` (stereo not given), the Percent Effect was -8.32%.

Consider `CCC(=O)N(C)CC(=O)Nc1ccc(Br)cn1`, for which the Percent Effect was -5.17%.

As to `Cn1ccc(CN2CCCC2c2ccc3c(c2)OCCCO3)cc1=O` (stereo not given), the Percent Effect is -1.67%.

Take `CCOc1ccc2[nH]c(=O)c(CN3CCC(O)CC3)cc2c1`: the Percent Effect was -0.516%. For `c1ncn(CC2CN(Cc3noc(C4CC4)n3)CCO2)n1` (stereo not given), the Percent Effect is -8.55%. On to `Cc1cccc(CN2C[C@@H]3CN(C(=O)[C@H]4CCCO4)C[C@@H]3C2=O)c1`, for which the Percent Effect was -6.96%. As to `CS(=O)(=O)c1cccc(C(N)c2ccc(F)c(F)c2)c1` (stereo not given), the Percent Effect was -9.26%.

With `CN1CCC/C1=N\S(=O)(=O)c1ccc(NC(=O)c2cccs2)cc1`, the Percent Effect is -10.9%.

On to `CC(NC(=O)NCCCn1cncn1)c1ccccc1Cl` (stereo not given), for which the Percent Effect is -11%. Regarding `Cn1cnc2c1CCN(Cc1csc(-c3ccsc3)n1)C2`, the Percent Effect is 25%.

As to `c1ncn(CC2CCCN2Cc2cn3ccsc3n2)n1` (stereo not given), the Percent Effect came out at 1.9%. The result for `Cn1cc(C(=O)N2CCCC(Cc3nccs3)C2)cn1` (stereo not given) reads -16.3%; that for `CCc1nc(C)c(C(=O)NCCN2CCN(C(C)=O)CC2)s1`, -6.18%. For `COCCO[C@H]1CCN(C(=O)c2cc(C)on2)[C@H]1Cc1ccccc1`, the Percent Effect was -5.82%.

On to `O=C(NCCc1ccccc1)C1CCCN(c2ccc3nncn3n2)C1` (stereo not given), for which the Percent Effect was -3.81%. As for `CCn1cc(NC(=O)NCc2ccc(CN3CCOCC3)cc2)cn1`, the Percent Effect is -1.62%. As for `CN(C)CCN1C(=O)CCC12CCN(C(=O)c1cccnc1)CC2`, the Percent Effect was -20.4%.

Take `Cc1ccc(NC(=O)N2C[C@H]3CC[C@@H]2CN(Cc2cscn2)C3)cc1`: the Percent Effect is 0.126%.

Regarding `Cc1cc(NC(=O)CN2CCCC2c2noc(C(C)C)n2)n(C)n1` (stereo not given), the Percent Effect was 0.723%. Then `CC(C)CCN(C)C(=O)c1nc(S(C)(=O)=O)n2ccccc12`, with -1.74%; and `Cc1cnn(CC2CN(CC(=O)NCc3ccccn3)CCO2)c1` (stereo not given), with -8.5%. Consider `COCCN1CCN(Cc2cccc(C(N)=O)c2)CC1C` (stereo not given), for which the Percent Effect was -19.1%. `Cc1cc(CN(C)C(=O)NCC(C)N2CCc3ccccc32)no1` (stereo not given): the Percent Effect was 4.85%. Consider `Cc1c(F)cccc1CN1CCn2nc(CNC(=O)N(C)C)cc2C1`, for which the Percent Effect is -7.8%. As to `CC(C)CNC(=O)c1ccc2nnc(C3CCN(S(C)(=O)=O)C3)n2c1` (stereo not given), the Percent Effect was -1.85%.

As for `CCOC(=O)N1CCN(C(=O)c2sc(-c3ccccc3F)nc2C)CC1`, the Percent Effect was -4.07%. Consider `COCCN1C(=O)CCC12CCN(C(=O)NC(C)C)CC2`, for which the Percent Effect is -3.15%.

The values are drawn from ChEMBL document CHEMBL3988442, “University of Dundee, Small-Polar-MMV Screening Library” (2021).
